Common to all, as to test: DAPPL (digital affinity profiling via proximity ligation, sequencing); 10 mM Tris-HCl pH 7.5, 50 mM NaCl, 1 mM DTT, 4% glycerol, room temperature, 30 min; GST-TFs on glutathione beads, 16-mer random dsDNA library, 0.1% formaldehyde crosslink after washing; high values mean tight binding
Settings in all cases: protein: recombinant; tags: N-terminal GST; dsDNA, one strand shown

One experiment deals with T1, FLI1 (Homo sapiens, UniProt Q01543 1-452).
T1 sequence: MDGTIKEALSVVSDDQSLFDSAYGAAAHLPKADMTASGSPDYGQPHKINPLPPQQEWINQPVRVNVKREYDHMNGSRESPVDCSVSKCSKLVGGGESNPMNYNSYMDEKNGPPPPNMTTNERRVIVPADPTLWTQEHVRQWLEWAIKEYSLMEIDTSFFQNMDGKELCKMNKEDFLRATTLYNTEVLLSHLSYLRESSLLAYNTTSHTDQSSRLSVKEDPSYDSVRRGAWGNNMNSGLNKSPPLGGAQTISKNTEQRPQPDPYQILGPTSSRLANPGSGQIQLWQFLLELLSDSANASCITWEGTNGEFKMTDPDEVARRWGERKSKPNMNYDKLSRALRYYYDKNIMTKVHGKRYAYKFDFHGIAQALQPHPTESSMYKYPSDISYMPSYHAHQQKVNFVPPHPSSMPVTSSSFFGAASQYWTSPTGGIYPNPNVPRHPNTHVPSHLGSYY
In a few lines: (§1)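 Binding signal is defined as a hexamer's read frequency for one factor over its frequency for the tag-only sample. To obtain reads, GST-fused human transcription factors were expressed in yeast, captured on glutathione beads, barcoded with DNA and pooled with that sample. Pools met 200 nmole of a 16-mer random double-stranded DNA library in Tris/NaCl/DTT/glycerol buffer for 30 min at room temperature before washing, 0.1% formaldehyde crosslinking, proximity ligation (BsaI/T4 ligase, 1 h, 37 °C), PCR and Illumina NextSeq500 sequencing.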

The next experiment has as its target T2, ELK1 (Homo sapiens, UniProt P19419 1-428).
T2 sequence: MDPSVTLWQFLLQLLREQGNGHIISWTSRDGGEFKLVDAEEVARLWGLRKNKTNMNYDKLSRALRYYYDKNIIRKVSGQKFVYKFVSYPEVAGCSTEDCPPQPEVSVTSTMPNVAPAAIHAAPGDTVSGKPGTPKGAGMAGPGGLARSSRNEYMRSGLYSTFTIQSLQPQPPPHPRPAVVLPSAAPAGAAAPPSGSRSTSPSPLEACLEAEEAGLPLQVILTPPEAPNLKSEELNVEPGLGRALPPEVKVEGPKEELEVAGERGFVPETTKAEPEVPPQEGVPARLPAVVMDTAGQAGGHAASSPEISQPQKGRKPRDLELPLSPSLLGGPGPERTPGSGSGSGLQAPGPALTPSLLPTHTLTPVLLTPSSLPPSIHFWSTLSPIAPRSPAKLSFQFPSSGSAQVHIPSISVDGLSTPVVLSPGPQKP
The method in brief:
as §1

The next experiment concerns the target T3, GABPA (Homo sapiens, UniProt Q06546 1-454).
T3 sequence: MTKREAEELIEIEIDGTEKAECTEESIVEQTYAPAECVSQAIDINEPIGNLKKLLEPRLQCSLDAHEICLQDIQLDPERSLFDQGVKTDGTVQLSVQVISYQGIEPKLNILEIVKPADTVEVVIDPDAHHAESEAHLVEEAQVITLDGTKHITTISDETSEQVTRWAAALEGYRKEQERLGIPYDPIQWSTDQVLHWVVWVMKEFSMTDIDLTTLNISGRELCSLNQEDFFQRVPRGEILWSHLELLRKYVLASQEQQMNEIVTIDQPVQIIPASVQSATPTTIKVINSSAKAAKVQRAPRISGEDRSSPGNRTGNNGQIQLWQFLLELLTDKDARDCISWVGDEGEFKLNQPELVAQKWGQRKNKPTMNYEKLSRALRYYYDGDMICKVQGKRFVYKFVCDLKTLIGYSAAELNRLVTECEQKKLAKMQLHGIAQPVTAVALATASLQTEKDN
The method in brief: as §1

In another experiment the target is T4, ERG (Homo sapiens, UniProt P11308 1-479).
T4 sequence: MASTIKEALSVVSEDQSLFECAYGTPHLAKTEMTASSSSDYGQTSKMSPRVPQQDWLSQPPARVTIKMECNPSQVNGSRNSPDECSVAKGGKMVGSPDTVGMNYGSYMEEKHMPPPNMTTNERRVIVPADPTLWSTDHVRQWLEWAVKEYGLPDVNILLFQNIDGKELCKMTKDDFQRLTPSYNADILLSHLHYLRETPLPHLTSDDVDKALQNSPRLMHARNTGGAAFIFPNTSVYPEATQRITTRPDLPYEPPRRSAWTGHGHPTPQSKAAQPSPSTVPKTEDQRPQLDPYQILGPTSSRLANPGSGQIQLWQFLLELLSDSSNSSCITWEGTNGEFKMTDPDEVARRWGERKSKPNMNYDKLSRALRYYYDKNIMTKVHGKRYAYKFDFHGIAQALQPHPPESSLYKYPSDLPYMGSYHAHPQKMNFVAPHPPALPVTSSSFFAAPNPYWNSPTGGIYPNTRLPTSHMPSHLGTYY
The method in brief:
as §1

For a further experiment, the target named is ELF1 (Homo sapiens, UniProt P32519 1-619). In a few lines:
as §1

In a further experiment the target is T5, EHF (Homo sapiens, UniProt Q9NZC4 1-300).
T5 sequence: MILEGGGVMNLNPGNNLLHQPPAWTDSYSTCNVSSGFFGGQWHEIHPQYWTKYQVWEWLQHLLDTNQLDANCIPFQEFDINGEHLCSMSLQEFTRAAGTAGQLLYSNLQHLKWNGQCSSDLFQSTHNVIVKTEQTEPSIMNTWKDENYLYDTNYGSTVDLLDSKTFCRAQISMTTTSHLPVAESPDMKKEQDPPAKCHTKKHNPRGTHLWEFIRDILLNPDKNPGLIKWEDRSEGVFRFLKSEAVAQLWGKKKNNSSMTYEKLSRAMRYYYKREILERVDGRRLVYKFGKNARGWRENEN
The method in brief: as §1

In the next experiment the target is SPI1 (Homo sapiens, UniProt P17947 1-270). In a few lines:
as §1

For a further experiment, the target named is SPIB (Homo sapiens, UniProt Q01892 1-262). In a few lines: as §1
The next experiment deals with T6, ELK3 (Homo sapiens, UniProt P41970 1-407).
T6 sequence: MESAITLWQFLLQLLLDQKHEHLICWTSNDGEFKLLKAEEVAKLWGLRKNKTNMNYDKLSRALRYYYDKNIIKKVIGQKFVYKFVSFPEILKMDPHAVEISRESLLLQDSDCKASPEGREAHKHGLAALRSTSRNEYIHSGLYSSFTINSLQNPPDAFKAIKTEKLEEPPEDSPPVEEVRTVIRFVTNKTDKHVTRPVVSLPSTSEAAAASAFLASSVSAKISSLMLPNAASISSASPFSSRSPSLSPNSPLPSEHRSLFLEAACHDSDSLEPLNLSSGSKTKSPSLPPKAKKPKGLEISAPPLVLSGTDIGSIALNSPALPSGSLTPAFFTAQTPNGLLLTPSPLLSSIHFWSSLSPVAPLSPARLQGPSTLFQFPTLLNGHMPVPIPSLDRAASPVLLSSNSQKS
The method in brief: as §1

For another experiment, the target named is T7, FEV (Homo sapiens, UniProt Q99581 1-238).
T7 sequence: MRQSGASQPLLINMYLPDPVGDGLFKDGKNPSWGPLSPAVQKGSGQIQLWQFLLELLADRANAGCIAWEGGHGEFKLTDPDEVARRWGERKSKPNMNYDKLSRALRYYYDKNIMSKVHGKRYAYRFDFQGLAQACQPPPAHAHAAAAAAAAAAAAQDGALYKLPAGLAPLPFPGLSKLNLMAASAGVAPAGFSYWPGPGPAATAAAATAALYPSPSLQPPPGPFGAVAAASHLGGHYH
In a few lines:
as §1

Another experiment has as its target ETV5 (Homo sapiens, UniProt P41161 1-510). The method in brief: as §1
In a further experiment the target is T8, SPIC (Homo sapiens, UniProt Q8N5J4 1-248).
T8 sequence: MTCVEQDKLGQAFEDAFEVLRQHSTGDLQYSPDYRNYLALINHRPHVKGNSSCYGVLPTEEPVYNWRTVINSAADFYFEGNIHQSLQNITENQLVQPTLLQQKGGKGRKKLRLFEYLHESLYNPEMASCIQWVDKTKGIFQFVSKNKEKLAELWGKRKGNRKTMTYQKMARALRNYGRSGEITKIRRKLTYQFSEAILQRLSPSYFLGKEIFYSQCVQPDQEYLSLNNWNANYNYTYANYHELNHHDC
In a few lines: as §1

Another experiment concerns the target ELF4 (Homo sapiens, UniProt Q99607 1-663). The method in brief: as §1
The target in another experiment is T9, ELK4 (Homo sapiens, UniProt P28324-2 1-405).
T9 sequence: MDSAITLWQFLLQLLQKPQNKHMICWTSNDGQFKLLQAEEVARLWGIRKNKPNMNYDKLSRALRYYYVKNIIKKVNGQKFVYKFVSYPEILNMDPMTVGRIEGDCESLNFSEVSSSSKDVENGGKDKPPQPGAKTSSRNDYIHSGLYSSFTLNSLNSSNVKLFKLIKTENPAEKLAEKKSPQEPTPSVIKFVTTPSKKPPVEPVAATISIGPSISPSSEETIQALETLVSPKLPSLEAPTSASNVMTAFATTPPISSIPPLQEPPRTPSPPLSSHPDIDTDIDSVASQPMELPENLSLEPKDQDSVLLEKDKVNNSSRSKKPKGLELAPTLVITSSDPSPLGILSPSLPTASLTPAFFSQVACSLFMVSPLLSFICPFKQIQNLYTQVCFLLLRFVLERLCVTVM
In a few lines:
as §1

The next experiment has as its target T10, ETV2 (Homo sapiens, UniProt O00321 1-342).
T10 sequence: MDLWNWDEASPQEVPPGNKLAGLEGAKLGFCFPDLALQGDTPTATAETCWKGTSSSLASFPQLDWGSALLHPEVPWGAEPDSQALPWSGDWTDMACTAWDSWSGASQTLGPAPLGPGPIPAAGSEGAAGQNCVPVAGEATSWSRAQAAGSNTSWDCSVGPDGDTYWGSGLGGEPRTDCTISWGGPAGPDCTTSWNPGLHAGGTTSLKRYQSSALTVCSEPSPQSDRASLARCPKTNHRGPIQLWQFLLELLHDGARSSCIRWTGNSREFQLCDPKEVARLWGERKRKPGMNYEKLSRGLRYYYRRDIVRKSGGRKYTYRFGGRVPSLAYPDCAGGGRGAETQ
The method in brief: as §1

The target of another experiment is T11, ELF3 (Homo sapiens, UniProt P78545 1-371).
T11 sequence: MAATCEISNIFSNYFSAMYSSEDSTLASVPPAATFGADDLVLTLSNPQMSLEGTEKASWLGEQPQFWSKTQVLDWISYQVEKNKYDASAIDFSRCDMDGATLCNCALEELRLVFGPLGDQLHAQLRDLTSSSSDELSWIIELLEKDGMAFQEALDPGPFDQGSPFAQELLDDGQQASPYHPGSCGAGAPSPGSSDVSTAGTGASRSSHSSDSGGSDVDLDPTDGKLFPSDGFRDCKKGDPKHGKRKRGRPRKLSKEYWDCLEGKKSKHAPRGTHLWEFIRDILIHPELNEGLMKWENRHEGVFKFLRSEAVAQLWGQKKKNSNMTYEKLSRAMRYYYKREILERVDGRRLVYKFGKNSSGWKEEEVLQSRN
The method in brief:
as §1

In the next experiment the target is ETV1 (Homo sapiens, UniProt P50549 1-477). In a few lines:
as §1

The source of these data is PMC7862700, “An all-to-all approach to the identification of sequence-specific readers for epigenetic DNA modifications on cytosine”.

Sequence of ELF1 (P32519 whole entry): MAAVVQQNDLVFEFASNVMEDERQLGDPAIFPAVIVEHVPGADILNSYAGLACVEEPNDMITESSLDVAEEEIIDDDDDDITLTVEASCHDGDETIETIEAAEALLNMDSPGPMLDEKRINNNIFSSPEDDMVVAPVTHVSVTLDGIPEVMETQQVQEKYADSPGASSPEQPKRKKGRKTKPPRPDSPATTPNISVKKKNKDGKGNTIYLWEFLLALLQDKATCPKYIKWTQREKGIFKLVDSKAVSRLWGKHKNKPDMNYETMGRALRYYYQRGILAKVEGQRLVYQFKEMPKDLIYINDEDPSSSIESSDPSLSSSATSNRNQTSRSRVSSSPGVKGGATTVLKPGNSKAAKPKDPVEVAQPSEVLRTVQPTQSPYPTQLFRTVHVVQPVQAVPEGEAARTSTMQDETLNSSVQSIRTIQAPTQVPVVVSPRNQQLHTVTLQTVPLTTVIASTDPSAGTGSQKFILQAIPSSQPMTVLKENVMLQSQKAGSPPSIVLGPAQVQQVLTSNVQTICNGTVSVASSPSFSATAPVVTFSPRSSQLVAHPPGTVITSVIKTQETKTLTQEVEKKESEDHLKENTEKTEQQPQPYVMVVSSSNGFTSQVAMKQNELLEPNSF
Sequence of SPIB (Q01892 whole entry): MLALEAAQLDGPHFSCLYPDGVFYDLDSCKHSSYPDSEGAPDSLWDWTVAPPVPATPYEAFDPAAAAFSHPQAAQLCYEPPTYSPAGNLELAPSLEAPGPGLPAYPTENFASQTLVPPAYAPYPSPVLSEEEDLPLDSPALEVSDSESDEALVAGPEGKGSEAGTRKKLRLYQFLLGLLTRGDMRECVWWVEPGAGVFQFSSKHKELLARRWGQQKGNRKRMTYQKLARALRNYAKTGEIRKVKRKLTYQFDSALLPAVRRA
Sequence of ETV5 (P41161 whole entry): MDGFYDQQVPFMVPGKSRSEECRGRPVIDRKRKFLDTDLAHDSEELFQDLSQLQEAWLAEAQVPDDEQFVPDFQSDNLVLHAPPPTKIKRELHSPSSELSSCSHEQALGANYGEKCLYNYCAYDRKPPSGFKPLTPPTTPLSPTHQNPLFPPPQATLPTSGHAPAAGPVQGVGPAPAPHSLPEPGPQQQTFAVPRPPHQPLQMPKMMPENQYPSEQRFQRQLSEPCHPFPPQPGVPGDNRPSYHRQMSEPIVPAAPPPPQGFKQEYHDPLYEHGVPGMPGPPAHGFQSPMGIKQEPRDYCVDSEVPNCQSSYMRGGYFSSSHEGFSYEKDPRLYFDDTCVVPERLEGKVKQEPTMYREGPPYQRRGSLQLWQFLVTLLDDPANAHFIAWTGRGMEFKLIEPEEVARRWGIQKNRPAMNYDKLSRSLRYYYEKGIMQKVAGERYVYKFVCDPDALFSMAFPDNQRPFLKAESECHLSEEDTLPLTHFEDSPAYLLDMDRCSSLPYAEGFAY
Sequence of ELF4 (Q99607 whole entry): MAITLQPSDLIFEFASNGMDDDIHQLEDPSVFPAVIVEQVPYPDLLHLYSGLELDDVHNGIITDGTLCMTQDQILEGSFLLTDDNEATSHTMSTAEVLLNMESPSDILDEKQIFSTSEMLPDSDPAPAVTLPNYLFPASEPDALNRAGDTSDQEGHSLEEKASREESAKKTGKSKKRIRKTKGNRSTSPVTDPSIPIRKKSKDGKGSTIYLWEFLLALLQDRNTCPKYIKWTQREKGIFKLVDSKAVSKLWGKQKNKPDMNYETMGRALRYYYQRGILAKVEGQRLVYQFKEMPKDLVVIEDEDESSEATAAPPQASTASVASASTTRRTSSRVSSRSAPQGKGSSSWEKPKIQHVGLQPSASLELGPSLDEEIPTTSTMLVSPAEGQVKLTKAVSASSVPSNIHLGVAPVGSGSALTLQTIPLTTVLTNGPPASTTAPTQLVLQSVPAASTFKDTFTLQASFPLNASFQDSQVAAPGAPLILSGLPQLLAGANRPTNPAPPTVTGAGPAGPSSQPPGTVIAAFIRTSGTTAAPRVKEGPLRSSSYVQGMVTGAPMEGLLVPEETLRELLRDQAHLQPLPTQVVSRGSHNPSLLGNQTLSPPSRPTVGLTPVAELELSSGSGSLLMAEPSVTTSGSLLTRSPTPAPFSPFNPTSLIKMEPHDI
Sequence of ETV1 (P50549 whole entry): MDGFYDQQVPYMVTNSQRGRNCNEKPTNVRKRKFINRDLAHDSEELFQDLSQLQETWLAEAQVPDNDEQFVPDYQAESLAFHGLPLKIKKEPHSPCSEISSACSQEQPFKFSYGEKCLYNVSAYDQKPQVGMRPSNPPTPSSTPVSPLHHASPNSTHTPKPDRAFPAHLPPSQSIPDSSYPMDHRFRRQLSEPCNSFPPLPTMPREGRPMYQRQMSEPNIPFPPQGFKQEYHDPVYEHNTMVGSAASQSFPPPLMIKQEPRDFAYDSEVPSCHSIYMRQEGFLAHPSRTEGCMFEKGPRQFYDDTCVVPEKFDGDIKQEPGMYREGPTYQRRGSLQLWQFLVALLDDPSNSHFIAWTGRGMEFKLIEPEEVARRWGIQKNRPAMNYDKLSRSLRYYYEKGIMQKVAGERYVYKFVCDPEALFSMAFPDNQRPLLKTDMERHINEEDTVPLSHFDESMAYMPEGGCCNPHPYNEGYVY

In the case of CCAAAC, the binding signal was 1.02 fold enrichment (6-mer frequency, TF over GST control) with FLI1; 1.13 fold enrichment (6-mer frequency, TF over GST control) with ELK1; 1.15 fold enrichment (6-mer frequency, TF over GST control) in the experiment with GABPA; 1.11 fold enrichment (6-mer frequency, TF over GST control) with ERG; 1.16 fold enrichment (6-mer frequency, TF over GST control) with ELF1; 1.07 fold enrichment (6-mer frequency, TF over GST control) in the experiment with EHF. Besides, the binding signal in the experiment with SPI1 was 1.06 fold enrichment (6-mer frequency, TF over GST control); with SPIB, 1.06 fold enrichment (6-mer frequency, TF over GST control); with ELK3, 1.15 fold enrichment (6-mer frequency, TF over GST control); with FEV, 1.08 fold enrichment (6-mer frequency, TF over GST control); with ETV5 it was 1.07 fold enrichment (6-mer frequency, TF over GST control); with SPIC, 1.16 fold enrichment (6-mer frequency, TF over GST control). Also, the binding signal with ELF4 was 1.14 fold enrichment (6-mer frequency, TF over GST control); with ELK4, 1.15 fold enrichment (6-mer frequency, TF over GST control); in the experiment with ETV2, 1.07 fold enrichment (6-mer frequency, TF over GST control); with ELF3, 1.11 fold enrichment (6-mer frequency, TF over GST control); in the experiment with ETV1, 1.02 fold enrichment (6-mer frequency, TF over GST control).
Consider GCACAA, for which the binding signal with FLI1 was 1.1 fold enrichment (6-mer frequency, TF over GST control); in the experiment with ELK1, 1.13 fold enrichment (6-mer frequency, TF over GST control); with GABPA, 1.09 fold enrichment (6-mer frequency, TF over GST control); with ERG, 1.1 fold enrichment (6-mer frequency, TF over GST control); with ELF1, 1.09 fold enrichment (6-mer frequency, TF over GST control); with EHF, 1.1 fold enrichment (6-mer frequency, TF over GST control). Also, the binding signal with SPI1 was 1.05 fold enrichment (6-mer frequency, TF over GST control); with SPIB it was 1.09 fold enrichment (6-mer frequency, TF over GST control); with ELK3, 1.12 fold enrichment (6-mer frequency, TF over GST control); with FEV it was 1.1 fold enrichment (6-mer frequency, TF over GST control); with ETV5 it was 1.07 fold enrichment (6-mer frequency, TF over GST control); with SPIC, 1.09 fold enrichment (6-mer frequency, TF over GST control). For the same sequence, the binding signal with ELF4 was 1.11 fold enrichment (6-mer frequency, TF over GST control); in the experiment with ELK4 it was 1.08 fold enrichment (6-mer frequency, TF over GST control); with ETV2 it was 1.03 fold enrichment (6-mer frequency, TF over GST control); in the experiment with ELF3 it was 1.13 fold enrichment (6-mer frequency, TF over GST control); with ETV1, 1.04 fold enrichment (6-mer frequency, TF over GST control).
